A selection: hits, their analogues and other compounds. The true share with any hit is near 2.9%.
NR1D1 modulator: Rev-erb alpha (human) modulation; hit rate 0.79% among 370,000; activity, % at 10 µM; Rev-erbα–FITC-DNA binding, fluorescence polarization, 90 min; AID 1259318; P20393;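 active = activity above about 14%, limit read from the data; passing the limit was not always enough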;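 also: 0% = DMSO wells with 35 nM protein and 100% = DMSO wells with 750 nM protein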
EP2 mod: modulates human prostaglandin E2 receptor EP2 signaling | EP2-expressing cells, cAMP HTRF FRET, PGE2 co-stimulation | induction, % at 25 µM | AID 940 | hit rate 0.83% among 260,000;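 active = compounds whose cAMP rise, as percent of the full-agonist control response, exceeds 60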;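 also: rat C6 glioma line stably carrying human EP2 under a CMV promoter; the protocol text gives 20 µM as final concentration; 100% = response of wells given 1 µM PGE2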
Target sequence (P43116 whole entry, looked up): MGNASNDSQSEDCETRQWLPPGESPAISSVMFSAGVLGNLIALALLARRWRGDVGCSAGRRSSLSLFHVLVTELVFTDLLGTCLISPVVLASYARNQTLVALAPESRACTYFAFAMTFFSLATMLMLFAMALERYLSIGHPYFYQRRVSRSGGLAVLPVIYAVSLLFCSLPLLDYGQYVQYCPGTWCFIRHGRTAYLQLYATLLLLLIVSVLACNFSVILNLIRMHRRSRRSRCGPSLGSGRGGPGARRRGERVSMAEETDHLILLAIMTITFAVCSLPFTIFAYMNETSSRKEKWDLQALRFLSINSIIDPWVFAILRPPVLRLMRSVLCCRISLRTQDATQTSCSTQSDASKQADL
RAM inhibit: blocks the yeast RAM network. S. cerevisiae dse1pr::URA3 reporter, 5-FOA growth OD615, 2 d; analog-sensitive cbk1-as2 kinase mutant strain. inhibition, % at 50 µM. hit rate 1.8% among 190,000. AID 868;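 active = inhibition above a set limit, 3 SD over mean compound inhibition, cut at about 8.4% in these data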;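 also: 0% = DMSO-only wells with no growth and 100% = 10 µM 1-NA-PP1 full growth; inhibition rescues growth on 5-FOA so higher OD means more RAM inhibition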
PG9 Ab binder: small molecules binding HIV-1 gp120 antibody PG9 | TR-FRET gp120-PG9 antibody binding | inhibition, % at 6.7 µM | hit rate 0.43% among 360,000; in the data active = inhibition above about 8.5%
PGE2 EP2 inh: inhibitors of human EP2 prostaglandin E2 receptor; hit rate 0.52% among 260,000; C6 glioma cells expressing human EP2, cAMP TR-FRET; cells stimulated with saturating PGE2; AID 1422; P43116; inhibition, % at 25 µM;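 active = percent inhibition above 40 after rounding to a whole number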;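 also: rat C6 glioma host cells with rolipram phosphodiesterase inhibitor present; the protocol text gives 20 µM as final concentration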
SKN-1 block: C. elegans SKN-1 inhibition; hit rate 0.49% among 360,000; C. elegans VP596 Pgst-4::GFP/RFP ratio, acrylamide-induced, 24 h; AID 624304; inhibition, % at 21.8 µM;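 active = interference check ratio from 0.5 to 1.5 plus GFP to RFP signal ratio inhibition reaching or exceeding a fixed threshold, cut at about 30% in these data, passing the limit was not always enough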
Active calls of the source: *; . = no result given.

SMILES	NR1D1 modulator	EP2 mod	RAM inhibit	PG9 Ab binder	PGE2 EP2 inh	SKN-1 block
O=C(CN(Cc1ccccc1)C(=O)CSc1nnc(COc2ccccc2)o1)NC1CCCC1	-5	20	8.6*	-1	15	7
CC(=O)C1=C(S(=O)(=O)c2ccc(C)cc2)CS(=O)(=O)C1	3	-62	0	0	97*	1
Cc1oc(C)c2c(=O)ccc3c(c12)OC(N)=C(C#N)C3c1ccccc1 (configuration not stated)	2	35	1	-1	5	48*
CCc1cccc(NC(=O)C2CCN(c3ncnc4sc(C)c(C)c34)CC2)c1	4	.	.	1	.	0
Cc1ccc(-c2nnn(CC(=O)NCC3CC3)n2)o1	-1	-27	1	1	9	-7
Cc1cc(N/N=C/c2ccc(O)cc2O)c2ccccc2n1	-2	.	.	-1	.	6
CC1CCCCN1Cc1c(O)ccc2c(=O)c(-c3nc4ccccc4s3)c(N)oc12 (configuration not stated)	-6	-51	0	1	5	81*
Cc1noc(C)c1C(=O)N1CCC[C@H](C(=O)c2ccc(F)cc2)C1	.	-31	.	.	2	.
O=C(CCSc1nc(-c2ccco2)cc(C(F)(F)F)n1)NCc1cccs1	-4	-60	10*	1	17	4
Clc1ccc2nc(N3CCCCC3)sc2c1	3	0	-1	-1	7	57*
O=C(Nc1ccccc1)C1=C[C@@H](c2ccc(Br)cc2)C[C@@H](OCc2ccc(CO)cc2)O1	-7	-18	9.4*	-2	12	14
CN1/C(=C/C=C/c2n(C)c3cc([N+](=O)[O-])c([N+](=O)[O-])cc3[n+]2C)C(C)(C)c2ccccc21	-35	.	.	-21	.	57*
COc1ccccc1C(=O)Nc1sc(C(=O)N2CCCC2)c(C)c1C#N	-5	31	8.5*	0	8	5
O=C(CN1CCC(c2ccc3c(c2)OCO3)CC1)Nc1ccccc1F	.	-92	.	.	.	.
CCC(C)(C(=O)NC1CCCCC1)N(C(=O)c1ccccn1)c1ccccc1 (configuration not stated)	6	-2	0	4	6	19
COc1ccc(/C=C/C(=O)NC(=S)Nc2ccc(S(=O)(=O)Nc3cc(OC)ncn3)cc2)cc1	-9	-77	8.7*	1	64*	10
O=C1NC2=C(C(=O)N(CCN3CCCC3)C2)C(c2ccc(Cl)c(Cl)c2)N1 (configuration not stated)	.	-39	.	.	9	.
COc1ccc(-n2c(=O)c3c(C)c(C)sc3n(Cc3cccc(F)c3)c2=O)c(OC)c1	-8	61*	5	1	5	-13
COc1ccccc1NS(=O)(=O)c1cc([N+](=O)[O-])ccc1N/N=C/c1c(C)[nH]c2ccccc12	-5	-41	11*	-2	18	16
O=C(/C=C/c1ccccc1)NC(NC(=S)Nc1cccc(Cl)c1)C(Cl)(Cl)Cl (configuration not stated)	5	4	8.9*	2	8	27
O=C(Nc1cccc2ccccc12)N1CCCN(c2c(Cl)cncc2Cl)CC1	8	-61	.	0	41*	7
c1ccc(OCCOCCN2CCN(C(c3ccccc3)c3ccccc3)CC2)cc1	-2	61*	0	1	7	7
CC(=O)c1cccc(NC(=O)CSc2nc3ccc(C)cc3cc2C)c1	.	-67	.	.	12	.
Cc1ccc(NCc2nnc(SCC(=O)N3c4ccccc4Sc4ccccc43)n2C)cc1	.	8	.	.	13	.
CCOc1cc(C2C3CN(C)CC=C3C(C#N)=C(N)C2(C#N)C#N)ccc1OC(C)C (configuration not stated)	.	-10	.	.	5	.
SMILES	NR1D1 modulator	EP2 mod	RAM inhibit	PG9 Ab binder	PGE2 EP2 inh	SKN-1 block
COCCn1nnnc1C(c1cc2cc(OC)ccc2[nH]c1=O)N1CCN(Cc2ccccc2)CC1 (configuration not stated)	.	2	.	.	4	.
Cc1cc(C)c2c(=O)n(CC(=O)N3CCC(N4CCCCC4)CC3)sc2n1	8	-2	1	-1	25	-11
CCCC(c1nnnn1Cc1ccccc1)N(Cc1cc2cccc(C)c2[nH]c1=O)C1CCCCC1 (configuration not stated)	.	69*	.	.	8	.
CCOC(=O)C(C)Sc1nc2c(C)cccc2cc1C#N (configuration not stated)	.	52	.	.	8	.
COc1ccc(-c2n[nH]c3c2C(c2ccc(OC)c(OC)c2)N(c2ccccc2)C3=O)cc1 (configuration not stated)	-2	29	9.1*	2	4	-1
CC(C)OC(=O)CN1CCN(C2c3ccccc3-c3ccccc32)CC1	0	27	0	-2	10	38*
O=C(COC(=O)CCC1CCCC1)Nc1ccc(Cl)cn1	0	30	2	-1	5	41*
COc1ccc2cc(C)c3nn(CC(=O)N4CCCC4)c(=O)n3c2c1	.	-10	.	.	4	.
O=C(CC1CCCCC1)c1c(O)c2ccccc2oc1=O	-9	14	9.6*	0	0	5
C[N+](C)(C)[C@@H](C1=CCCC1=O)c1ccccc1	.	18	.	.	52*	.
O=c1[nH]ncn2cccc12	2	-7	3	-1	14	46*
Cn1c(-c2cc(Cl)ccc2O)nc2c1c(=O)[nH]c(=O)n2Cc1ccccc1	3	7	4	0	4	13
CC[C@H](Cn1nc(-c2cccs2)ccc1=O)NC(=O)CCn1nccc1C	.	-6	.	.	.	.
Cn1c(=O)sc2cc(S(=O)(=O)NC3C4CCCCC43)ccc21 (configuration not stated)	.	-53	.	.	8	.
CN(C)Cc1ccc(F)cc1Sc1ccc(Cl)cc1Cl	0	62*	1	-3	3	7
O=[N+]([O-])c1ccc(Nc2ccccc2)c2nonc12	19	.	.	-5	.	35*
CCOc1ccc(-n2c(SCC(=O)Nc3ccc(Br)cc3)nc3n[nH]c(C)c3c2=N)cc1	14	10	4	5	6	10
O=C(COC(=O)c1cc(-c2cccnc2)nc2ccccc12)Nc1ccc(F)cc1F	6	-9	1	-5	11	5
Cc1cccc2cc(C(c3nnnn3Cc3ccccc3)N3CCc4ccccc43)c(=O)[nH]c12 (configuration not stated)	.	95*	.	.	7	.
Cc1ccc2c(c1)C=CC(C)N2C(=O)c1ccccc1 (configuration not stated)	-1	64*	0	-1	6	-4
COc1ccccc1C(=O)Nc1ccc(Br)cc1C	2	22	4	-1	5	54*
CN1CCCc2cc(SC#N)ccc21	.	8	.	.	15	.
COc1ccccc1NC(=O)c1cc(S(=O)(=O)N2CCC3(CC2)OCCO3)ccc1F	1	4	9.6*	.	9	19
Cc1ccc(-c2nnn(CC(=O)NCC3COCCO3)n2)o1 (configuration not stated)	5	3	1	-1	8	42*
O=C(Nc1cccc(-c2nc3ccccc3[nH]2)c1)c1ccc2c(c1)OCO2	.	-91	.	.	21	.
Cc1ccc(C)c(-n2c(COc3cccc4ccccc34)nnc2SCC(N)=O)c1	.	25	.	.	9	.

Screening data (PubChem)
